Data on eleven compounds can be found in PubChem BioAssay.

The nature of test [1]: viability loss in pontine glioma line – cell-based, SU-DIPG-XXV, MIPE5.0, CellTiter-Glo, qHTS, dose response (AID 1347065; cut-off not given, nearly all actives have AC50 up to about 26 µM;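 note: cells exposed to compound for 48 hours before ATP readout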). Particulars: CellTiter-Glo ATP luminescence. (In general: Cellular ATP, detected with luciferase, serves as a proxy for viable cell number.)
Test [2] is described as follows: SU-DIPG-VI glioma cell viability, MIPE4.0 library, CellTiter-Glo luminescence, qHTS (AID 1347066; cut-off not given, nearly all actives have AC50 up to about 30 µM;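 note: cells exposed to compound for 48 hours before readout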). Particulars: CellTiter-Glo ATP luminescence.
A short description of test [3]: JHH-DIPG-1 glioma cell viability, MIPE5.0 library, CellTiter-Glo luminescence, qHTS (AID 1347067; cut-off not given, nearly all actives have AC50 up to about 26 µM;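 note: cells exposed to compound for 48 hours before readout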). Particulars: JHH-DIPG-1 glioma viability, CellTiter-Glo ATP luminescence.
A short description of test [4]: SU-DIPG-XXV glioma cell viability, MIPE5.0 library, qHTS (AID 1347068; cut-off not given, nearly all actives have IC50 up to about 30 µM). For orientation: Quantitative high-throughput screening tests each substance at several concentrations.
Test [5] in a line: phospholipid biosynthesis inhibitors in animal cells, primary screen, cell-based, LOPAC library, screen 4 (AID 1347384; call rule not given here). The conditions noted are these: phospholipid biosynthesis inhibition screen, at 10 µM.
Test [6] has as its target NAD(+) hydrolase SARM1 (Homo sapiens) (UniProt Q6SZW1). As to the kind of experiment: SARM1 TIR NADase inhibitors, cell lysate, NAD-Glo luminescence (AID 1508614;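 active = compound whose remaining NAD level is above about 45 nM, limit read from the data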;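 note: higher remaining NAD means stronger inhibition of SARM1 NADase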). The conditions noted are these: SAM-TIR HEK293T lysate NADase, at 1 µM, stronger effect = higher value.
Test [7] in a line: inhibitors of Cryptococcus chitosan production, flow cytometry, Cibacron Brilliant Red staining (AID 1347148; call rule not given here;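 note: compound exposure lasted three days at 37 degrees C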). Particulars: Cryptococcus neoformans chitosan, stronger effect = lower value; at 10 µM unless noted. In general terms: Flow cytometry measures light scatter and fluorescence of single cells or particles in a stream.
A short description of test [8]: survival rescue of mitochondrial mutant cells in low glucose, primary screen, MELAS cybrids, Rieske KO mouse fibroblasts, CellTiter-Glo (AID 1508586;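 active = mean z-score across replicates of 1.96 or higher in either the MELAS or the Rieske mutant cell line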;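 note: z relative to plate mean and SD of compound and empty wells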).
In test [9] the target is Mitogen-activated protein kinase 7 (Homo sapiens) (UniProt Q13164). As to the kind of experiment: ERK5 transactivation activators in reporter cells, primary screen, cell-based, HTS (AID 1508626;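 active = luciferase signal above three times the same-plate solvent-only control wells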;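 note: luciferase driven by Gal4-ERK5 fusion binding five Gal4 sites before minimal TATA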). Particulars: HeLa Gal4-ERK5 transactivation, 18 h, at 5 µM, stronger effect = higher value.
Test [10] in a line: viability rescue of complex I mutant cybrids, primary screen, cell-based, galactose medium, ATP luminescence (AID 1645843;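 active = z-score of at least 1.8 in each of two replicates, scored against plate mean and spread of sample wells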;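 note: positive z means more ATP and so rescue of galactose-driven cybrid death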). Particulars: complex I mutant cybrid cells, 72 h, stronger effect = higher value.
Test [11] can be described thus: modifiers of HSF1 nuclear foci, imaging, Selleck Cancer Library (AID 1347162; in the data active = plate-normalised HSF1 focus index below about 0.46). The conditions noted are these: human cells, at 10 µM; SSMD: measured here: HSF1 foci SSMD mean; cell count: measured here: cell number; plate-normalised HSF1 focus index: stronger effect = lower value.
Test [12] in a line: ovarian cancer cell viability with rucaparib, profiling panel, oncology-focused library, rucaparib conditional (AID 1508598). The conditions noted are these: patient-derived ovarian cancer cells, CellTiter-Glo viability, 144 h, stronger effect = lower value.
Setting [13] is: MELAS cybrid survival, CellTiter-Glo 48 h, stronger effect = higher value.
Setting [14] is: Rieske KO mouse fibroblast survival, CellTiter-Glo 72 h.

SMILES strings stand for the structures. Values joined by “and” are separate entries in the source; they are usually repeats but may differ in a detail not shown here. Equal values may be shown once. Results filed as inconclusive are left out. Active and inactive are the calls of the source.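 Rule for the calls, unless noted: active = normalized viability below 100% at a tested concentration; inactive = the rest.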

Chain of Mitogen-activated protein kinase 7 (Homo sapiens) (Q13164 whole entry, looked up, the tested form may be a part): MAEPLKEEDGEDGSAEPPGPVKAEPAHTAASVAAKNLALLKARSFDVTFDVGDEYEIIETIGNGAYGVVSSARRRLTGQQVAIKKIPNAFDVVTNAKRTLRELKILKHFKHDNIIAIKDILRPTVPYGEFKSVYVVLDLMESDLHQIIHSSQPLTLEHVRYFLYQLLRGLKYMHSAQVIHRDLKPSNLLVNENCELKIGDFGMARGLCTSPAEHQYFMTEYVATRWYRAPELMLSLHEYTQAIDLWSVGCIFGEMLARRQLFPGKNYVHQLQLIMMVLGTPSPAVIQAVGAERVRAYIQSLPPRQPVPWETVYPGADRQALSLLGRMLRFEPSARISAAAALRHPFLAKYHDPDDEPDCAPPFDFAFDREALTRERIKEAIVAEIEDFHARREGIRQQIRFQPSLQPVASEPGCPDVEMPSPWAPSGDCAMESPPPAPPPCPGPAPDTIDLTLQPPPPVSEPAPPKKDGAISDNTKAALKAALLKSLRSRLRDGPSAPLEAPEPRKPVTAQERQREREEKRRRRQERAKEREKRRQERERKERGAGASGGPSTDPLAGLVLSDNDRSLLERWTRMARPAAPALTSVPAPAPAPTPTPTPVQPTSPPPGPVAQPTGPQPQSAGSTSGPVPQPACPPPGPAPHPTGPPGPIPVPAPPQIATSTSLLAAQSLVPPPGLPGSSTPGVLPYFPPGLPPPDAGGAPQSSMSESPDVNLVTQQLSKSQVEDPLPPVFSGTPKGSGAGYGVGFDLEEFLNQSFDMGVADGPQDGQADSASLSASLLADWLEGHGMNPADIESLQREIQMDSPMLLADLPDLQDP
Chain of NAD(+) hydrolase SARM1 (Homo sapiens) (Q6SZW1 whole entry, looked up): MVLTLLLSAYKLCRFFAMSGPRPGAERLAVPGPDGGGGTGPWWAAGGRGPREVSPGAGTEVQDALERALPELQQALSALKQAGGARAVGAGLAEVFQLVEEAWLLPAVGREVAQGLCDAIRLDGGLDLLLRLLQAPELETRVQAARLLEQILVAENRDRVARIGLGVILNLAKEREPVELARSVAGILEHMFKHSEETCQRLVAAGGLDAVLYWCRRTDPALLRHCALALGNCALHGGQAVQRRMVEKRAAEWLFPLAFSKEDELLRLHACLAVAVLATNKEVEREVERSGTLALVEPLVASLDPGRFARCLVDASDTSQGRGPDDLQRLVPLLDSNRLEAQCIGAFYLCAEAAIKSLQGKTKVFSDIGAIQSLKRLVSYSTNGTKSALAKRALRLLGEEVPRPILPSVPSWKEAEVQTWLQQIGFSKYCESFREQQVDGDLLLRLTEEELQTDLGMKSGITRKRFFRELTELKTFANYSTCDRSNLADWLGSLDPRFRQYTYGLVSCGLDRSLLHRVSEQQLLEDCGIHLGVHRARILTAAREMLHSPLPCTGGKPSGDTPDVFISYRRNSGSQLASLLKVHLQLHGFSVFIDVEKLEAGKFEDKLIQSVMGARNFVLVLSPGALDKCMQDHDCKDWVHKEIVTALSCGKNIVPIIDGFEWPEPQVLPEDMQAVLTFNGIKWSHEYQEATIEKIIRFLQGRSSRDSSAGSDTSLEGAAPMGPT

Take `CC(C)NCC(O)COc1ccc(CCOCC2CC2)cc1` (stereo not given): the outcome in [1], in [2], in test [3], in test [4] and in test [5] was inactive. Also, in test [6], the remaining NAD was 10 nM (inactive).
Take `CCOC(=O)C(C)(C)Oc1ccc(Cl)cc1`: the call in [1], in [2], in test [3], in [4] and in test [5] was inactive. Besides, the fold fluorescence in test [7] is 5.04 (inactive). Besides, the z-score was 0.307 (inactive) and -1.09 (inactive) in test [8] (setting [13]); -0.506 and -1.36 in [8] (setting [14]); 0.15 (inactive) and 0.675 (inactive) in [10]. The remaining NAD in test [6] was 10 nM (inactive). Further, the luciferase signal in [9] was 44 AU (inactive).
Turning to `COC(=O)[C@@H]1[C@H]2C[C@H]3c4[nH]c5ccccc5c4CCN3C[C@@H]2CC[C@@H]1O`, the call in test [1], in test [2], in test [3], in test [4] and in test [5] was inactive. The z-score in test [8] (setting [13]) is 0.194 (inactive) and -0.872 (inactive); in [8] (setting [14]), 0.2 and -0.116; in [10] it was 0.525 (inactive) and 0.82 (inactive). In [6], the remaining NAD is 10 nM (inactive). Also, in test [9], the luciferase signal is 44 AU (inactive).
For `NC(=O)c1ncn([C@@H]2O[C@H](CO)[C@@H](O)[C@H]2O)n1`, the compound was classed as inactive in test [1], in test [2], in test [3], in test [4] and in test [5]. Also, the z-score in test [8] (setting [13]) is -1.67 (inactive) and -1.08 (inactive); in test [8] (setting [14]), -1.02 and -1.08; in test [10], 0.88 (inactive) and 1.56 (inactive). Also, in test [6], the remaining NAD is 10 nM (inactive). The luciferase signal in [9] is 36 AU (inactive).
Consider `Cc1cnc(NC(=O)C2=C(O)c3ccccc3S(=O)(=O)N2C)s1`, for which the compound was classed as inactive in test [1], in test [2], in [3], in [4] and in [5]. Also, the z-score was -0.282 (inactive) and 0.497 (inactive) and -0.212 (inactive) in test [8] (setting [13]); 0.842 and 0.0996 and -0.732 in test [8] (setting [14]); 1.35 (inactive) and 0.585 (inactive) and 0.515 (inactive) in test [10]. Also, in test [6], the remaining NAD was 10 nM (inactive). Moreover, in [9], the luciferase signal was 52 AU (inactive).
Regarding `CCN1CCCC1CNC(=O)c1cc(S(=O)(=O)CC)c(N)cc1OC` (stereo not given), the compound was classed as inactive in test [1], in [2], in test [3], in test [4] and in test [5]. Besides, the z-score in test [8] (setting [13]) was -0.415 (inactive) and 0.449 (inactive); in [8] (setting [14]), 0.177 and 0.21; in test [10], 0.105 (inactive) and 0.58 (inactive) and -0.055 (inactive). For the same compound, the remaining NAD in [6] was 10 nM (inactive).
Consider `NC[C@H](O)c1ccc(O)c(O)c1`, for which the result in test [1], in [2], in test [3], in [4] and in test [5] was inactive. For the same compound, the z-score in test [8] (setting [13]) was -0.303 (inactive) and 0.0574 (inactive) and -0.946 (inactive); in test [8] (setting [14]) it was -0.266 and 0.00809 and -1.27; in test [10], -1.45 (inactive) and -1.61 (inactive) and -1.02 (inactive). Besides, the remaining NAD in test [6] is 10 nM (inactive). Besides, the luciferase signal in test [9] is 60 AU (inactive).
Consider `Cc1cc(C(C)(C)C)c(O)c(C)c1CC1=NCCN1`, for which the compound was called inactive in test [1], in [2], in test [3], in [4] and in test [5]. Further, the z-score in [8] (setting [13]) is -0.371 (inactive) and 0.43 (inactive) and 0.93 (inactive); in test [8] (setting [14]), 0.698 and 0.504 and 0.891; in test [10], 0.16 (inactive) and -0.235 (inactive) and 0.51 (inactive). Moreover, in test [6], the remaining NAD was 10 nM (inactive). For the same compound, the luciferase signal in test [9] is 28 AU (inactive).
Regarding `N#Cc1ccc(C(c2ccc(C#N)cc2)n2cncn2)cc1`, the compound was classed as inactive in test [1], in [2], in test [3] and in [4]. The SSMD in test [11] was determined as 2. Further, the cell count in test [11] is 6610. Moreover, the plate-normalised HSF1 focus index in test [11] was 1.1 (inactive). Besides, the z-score was -0.0811 (inactive) and 0.894 (inactive) and -0.0703 (inactive) in test [8] (setting [13]); -0.000166 and 0.656 and -0.338 in test [8] (setting [14]); 0.515 (inactive) and 0.315 (inactive) in [10]. The viability in test [12] (at 0.000305 µM, OCI-C5x cells, with rucaparib 10 µM, 100% = cells with rucaparib alone) was 117% (inactive); in [12] (at 0.000305 µM, OCI-C5x cells, without rucaparib), 101% (inactive); in [12] (at 0.000305 µM, OCI-P5x cells, with rucaparib 20 µM, 100% = cells with rucaparib alone), 94% (active); in test [12] (at 0.000305 µM, OCI-P5x cells, without rucaparib), 91% (active); in test [12] (at 0.00122 µM, OCI-C5x cells, with rucaparib 10 µM, 100% = cells with rucaparib alone), 116% (inactive); in test [12] (at 0.00122 µM, OCI-C5x cells, without rucaparib), 113% (inactive). The viability in test [12] (at 0.00122 µM, OCI-P5x cells, with rucaparib 20 µM, 100% = cells with rucaparib alone) was 104% (inactive); in test [12] (at 0.00122 µM, OCI-P5x cells, without rucaparib) it was 94.3% (active); in [12] (at 0.00488 µM, OCI-C5x cells, with rucaparib 10 µM, 100% = cells with rucaparib alone) it was 114% (inactive); in [12] (at 0.00488 µM, OCI-C5x cells, without rucaparib), 107% (inactive); in [12] (at 0.00488 µM, OCI-P5x cells, with rucaparib 20 µM, 100% = cells with rucaparib alone), 104% (inactive); in test [12] (at 0.00488 µM, OCI-P5x cells, without rucaparib), 97.8% (active). The viability in [12] (at 0.0195 µM, OCI-C5x cells, with rucaparib 10 µM, 100% = cells with rucaparib alone) is 117% (inactive); in test [12] (at 0.0195 µM, OCI-C5x cells, without rucaparib), 112% (inactive); in test [12] (at 0.0195 µM, OCI-P5x cells, with rucaparib 20 µM, 100% = cells with rucaparib alone), 109% (inactive); in test [12] (at 0.0195 µM, OCI-P5x cells, without rucaparib) it was 106% (inactive); in test [12] (at 0.0781 µM, OCI-C5x cells, with rucaparib 10 µM, 100% = cells with rucaparib alone), 123% (inactive); in [12] (at 0.0781 µM, OCI-C5x cells, without rucaparib), 102% (inactive). Also, the viability in test [12] (at 0.0781 µM, OCI-P5x cells, with rucaparib 20 µM, 100% = cells with rucaparib alone) was 106% (inactive); in test [12] (at 0.0781 µM, OCI-P5x cells, without rucaparib) it was 105% (inactive); in [12] (at 0.313 µM, OCI-C5x cells, with rucaparib 10 µM, 100% = cells with rucaparib alone) it was 117% (inactive); in test [12] (at 0.313 µM, OCI-C5x cells, without rucaparib), 106% (inactive); in test [12] (at 0.313 µM, OCI-P5x cells, with rucaparib 20 µM, 100% = cells with rucaparib alone) it was 104% (inactive); in test [12] (at 0.313 µM, OCI-P5x cells, without rucaparib) it was 108% (inactive). For the same compound, the viability in test [12] (at 1.25 µM, OCI-C5x cells, with rucaparib 10 µM, 100% = cells with rucaparib alone) was 107% (inactive); in [12] (at 1.25 µM, OCI-C5x cells, without rucaparib), 104% (inactive); in [12] (at 1.25 µM, OCI-P5x cells, with rucaparib 20 µM, 100% = cells with rucaparib alone) it was 108% (inactive); in test [12] (at 1.25 µM, OCI-P5x cells, without rucaparib), 107% (inactive); in test [12] (at 5 µM, OCI-C5x cells, with rucaparib 10 µM, 100% = cells with rucaparib alone) it was 113% (inactive); in [12] (at 5 µM, OCI-C5x cells, without rucaparib) it was 128% (inactive). Besides, the viability in test [12] (at 5 µM, OCI-P5x cells, with rucaparib 20 µM, 100% = cells with rucaparib alone) was 112% (inactive); in [12] (at 5 µM, OCI-P5x cells, without rucaparib), 104% (inactive). Besides, the remaining NAD in test [6] was 10 nM (inactive).
With `NC(CO)C(=O)NNCc1ccc(O)c(O)c1O` (stereo not given), the call in test [1], in test [2], in test [3], in test [4] and in test [5] was inactive. Also, the z-score was -0.395 (inactive) and 0.597 (inactive) and -0.0244 (inactive) in test [8] (setting [13]); 0.352 and -0.231 and -1.37 in test [8] (setting [14]); -1.5 (inactive) and -0.255 (inactive) in test [10]. For the same compound, in test [6], the remaining NAD is 10 nM (inactive). The luciferase signal in test [9] is 132 AU (inactive).
In the case of `CCCCCN(C)CCC(O)(P(=O)(O)O)P(=O)(O)O`, the compound was called inactive in test [1], in [2], in test [3], in [4] and in test [5]. Moreover, in test [6], the remaining NAD was 10 nM (inactive).

Usually viability stands for a read-out of living cells in per cent, often relative to untreated cells.
